These results are taken from PubChem BioAssay (NCATS).

Experiment [1] concerns the target Glutathione peroxidase 1 (Homo sapiens) (UniProt P07203). Description: Primary qHTS Assay for Inhibitors of Recombinant Selenoprotein Glutathione Peroxidase 1 (GPX1) (AID 1845191). Further: potency means the concentration at half of the fitted maximal effect. An outline of the steps: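 GR-coupled assay: compounds preincubated 30 min at room temperature with GPX1, then reaction started with CHP; final 10 nM GPX1, 1 mM GSH, 0.5 mM CHP, 0.5 mM NADPH, 100 nM GR, 0.01% BSA, pH 7.5 Tris buffer. NADPH fluorescence (340/450 nm) read at 0 and 15 min.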

Experiment [2] concerns the target Phospholipid hydroperoxide glutathione peroxidase GPX4 (Homo sapiens) (UniProt P36969). Description: Primary qHTS Assay for Inhibitors of Recombinant Selenoprotein Glutathione Peroxidase 4 (GPX4) (AID 1845192). The procedure, abridged:
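GR-coupled assay: recombinant GPX4 preincubated 30 min with compound at room temperature; final 200 nM GPX4, 1 mM GSH, 0.5 mM cumene hydroperoxide, 0.5 mM NADPH, 100 nM GR, 0.01% BSA, pH 7.5 Tris. NADPH fluorescence (340/450 nm) read at 0 and 15 min.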

Results filed as inconclusive are left out. Where a call stands in place of a potency, no number is given. The source made the active and inactive calls. The call rests on the fitted dose curve; in most records, active means well fitted inhibition curve with a large enough effect; inconclusive means small, poorly fitted or top-dose-only effect; inactive means flat fitted curve, though single readings scatter.
Further: nearly all actives have a fitted effect of over 65% in size.

Chain of Glutathione peroxidase 1 (Homo sapiens) (P07203 whole entry, looked up): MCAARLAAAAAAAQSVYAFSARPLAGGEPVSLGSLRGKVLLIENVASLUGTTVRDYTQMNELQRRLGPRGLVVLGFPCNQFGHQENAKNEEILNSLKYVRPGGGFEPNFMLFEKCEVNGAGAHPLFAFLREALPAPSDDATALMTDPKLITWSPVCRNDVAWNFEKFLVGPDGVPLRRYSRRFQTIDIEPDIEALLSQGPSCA
Chain of Phospholipid hydroperoxide glutathione peroxidase GPX4 (Homo sapiens) (P36969 whole entry, looked up): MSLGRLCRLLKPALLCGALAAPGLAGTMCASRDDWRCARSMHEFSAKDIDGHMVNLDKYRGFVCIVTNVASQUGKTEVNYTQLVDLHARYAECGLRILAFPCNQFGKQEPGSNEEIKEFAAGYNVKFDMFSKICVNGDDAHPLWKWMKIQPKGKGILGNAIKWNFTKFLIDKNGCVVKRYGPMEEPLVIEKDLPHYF

For the compound `CCOC(=O)C1=C(C)NC(C)=C(C(=O)OCC)C1c1ccccc1/C=C/C(=O)OC(C)(C)C`, the Potency result in experiment [1] and in experiment [2] was “inactive” in each case.

On to `N=C(N)c1ccc(OCCCOc2ccc(C(=N)N)cc2)cc1`, for which the Potency entry in experiment [1] and in experiment [2] was “inactive” in each case.

In the case of `CC(=O)O[C@@H]1CC2C3CCc4cc(OC(=O)c5ccccc5)ccc4C3CCC2(C)[C@H]1OC(C)=O` (some centres undefined), the Potency entry in experiment [1] and in experiment [2] was “inactive” each time.

For the compound `Cc1ccc(Cl)c(OCC(O)CNC(C)(C)C)c1` (centres undefined), the Potency entry in experiment [1] and in experiment [2] was “inactive” in each case.

For `CC(=O)OCC[N+](C)(C)C`, the Potency result in experiment [1] and in experiment [2] was “inactive” throughout.

Regarding `O=C(CCCCC(=O)Nc1c(I)cc(I)c(C(=O)O)c1I)Nc1c(I)cc(I)c(C(=O)O)c1I`, the Potency entry in experiment [1] and in experiment [2] was “inactive” throughout.

Consider `CC(=O)Nc1c(I)c(NC(C)=O)c(I)c(C(=O)O)c1I`, for which the Potency result in experiment [1] and in experiment [2] was “inactive” in each case.

As for `CCCCCOc1ccccc1/C(=C\SC)n1ccnc1`, the Potency result in experiment [1] and in experiment [2] was “inactive” each time.

In the case of `Nc1ccc2cc3ccc(N)cc3nc2c1`, the Potency result in experiment [1] and in experiment [2] was “inactive” each time.

As to `O=C(Oc1ccccc1)c1ccccc1O`, the Potency result in experiment [1] and in experiment [2] was “inactive” throughout.

`O=[N+]([O-])c1cncn1CCN1CCOCC1`: the Potency entry in experiment [1] and in experiment [2] was “inactive” each time.

For `COC(=O)c1cc(Cl)ccc1NS(=O)(=O)C(F)(F)F`, the Potency entry in experiment [1] and in experiment [2] was “inactive” throughout.

Consider `O=C(CS(=O)Cc1ccco1)NC/C=C\COc1cc(CN2CCCCC2)ccn1` (centres undefined), for which the Potency in experiment [1] is 18 µM (active). Moreover, the Potency result in experiment [2] was “inactive”.

Consider `Nc1c(I)cc(I)c(C(=O)N(CCC(=O)O)c2ccccc2)c1I`, for which the Potency entry in experiment [1] and in experiment [2] was “inactive” each time.

Consider `CN1C(=O)CC(C)(c2ccccc2)C1=O` (centres undefined), for which the Potency result in experiment [1] and in experiment [2] was “inactive” throughout.

For the compound `CN1C(CSCC(F)(F)F)Nc2cc(Cl)c(S(N)(=O)=O)cc2S1(=O)=O` (centres undefined), the Potency result in experiment [1] and in experiment [2] was “inactive” each time.

Take `C/C(=N/NC(=O)c1ccncc1)C(=O)O`: the Potency entry in experiment [1] and in experiment [2] was “inactive” in each case.
